# Results filed as inconclusive are left out. Active and inactive are the calls of the source. The calls were made as follows, unless noted: active = hit-call score of the fitted dose curve at least 0.9, where 1 is the maximum; inactive = score below 0.9.
# Key:
# [1] = ATG_NFI_CIS: Attagene CIS-FACTORIAL HepG2 Assay for human Nuclear Factor I (NFI) (AID 2282989); conditions: HepG2 cis-regulatory reporter, NFI response element transcription; actives raise or lower the signal
# How it was run: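 Endogenous TF activity in HepG2 cells transiently transfected with cis-element-driven multiplexed reporter units, read 24 h after dosing. Reporter mRNA quantified by RT-PCR, 6-FAM labelling, HpaI digestion and capillary electrophoresis; bidirectional fit versus DMSO.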
# [2] = biological target: Myc proto-oncogene protein (Homo sapiens) (UniProt P01106); assay: ATG_Myc_CIS: Attagene CIS-FACTORIAL HepG2 Assay for human Myelocytomatosis (Myc) Proto-Oncogene Transcription Factor (AID 2282990); conditions: HepG2, Attagene cis-reporter transcription factor activity; actives raise or lower the signal
# Chain of Myc proto-oncogene protein (Homo sapiens) (P01106 whole entry, looked up): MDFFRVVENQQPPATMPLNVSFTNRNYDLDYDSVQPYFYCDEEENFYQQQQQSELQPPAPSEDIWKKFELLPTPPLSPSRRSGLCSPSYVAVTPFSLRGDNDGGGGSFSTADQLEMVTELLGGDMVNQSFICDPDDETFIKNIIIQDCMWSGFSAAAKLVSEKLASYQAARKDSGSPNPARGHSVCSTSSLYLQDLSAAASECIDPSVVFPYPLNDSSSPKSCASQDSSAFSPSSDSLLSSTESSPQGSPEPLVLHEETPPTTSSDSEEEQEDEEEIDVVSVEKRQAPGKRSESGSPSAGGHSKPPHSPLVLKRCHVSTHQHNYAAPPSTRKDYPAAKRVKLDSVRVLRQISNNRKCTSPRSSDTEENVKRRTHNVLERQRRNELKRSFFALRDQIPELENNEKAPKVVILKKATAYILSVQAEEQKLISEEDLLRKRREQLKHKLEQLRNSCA
# How it was run: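 Multiplexed cis-reporter transcription in HepG2 cells after 24 h chemical treatment. Reporter mRNA measured by RT-PCR and capillary electrophoresis fluorescence; activity fitted bidirectionally against DMSO control.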
# [3] = ATG_NF_kB_CIS: Attagene CIS-FACTORIAL HepG2 Assay for human Nuclear Factor Kappa B (NF-kB) (AID 2282991); conditions: HepG2 Attagene cis-factorial NF-kB reporter mRNA; actives raise or lower the signal
# How it was run: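 After 24 h compound incubation, transfected HepG2 cells yield total RNA; reporter cDNA is PCR-amplified, end-labelled with 6-FAM, HpaI-digested and analysed on a genetic analyser. Endogenous factor activity, DMSO-referenced bidirectional fit.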
# [4] = ATG_NRF2_ARE_CIS: Attagene CIS-FACTORIAL HepG2 Assay for human Nuclear Factor Erythroid 2 Related Factor 2 (NFR2) response to Antioxidant Response Elements (ARE) (AID 2282992); conditions: HepG2 Attagene ARE/NRF2 reporter, transcription factor activity; actives raise or lower the signal
# How it was run: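 Transient MRTU transfection of HepG2; 24 h compound exposure; TriZol RNA, RT with oligo(dT), PCR, 6-FAM primer extension, HpaI cut, CE. Bidirectional fit vs DMSO.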
# [5] = ATG_Oct_MLP_CIS: Attagene CIS-FACTORIAL HepG2 Assay for human Octamer-Binding Transcription Factor (Oct) (AID 2282993); conditions: HepG2 Attagene cis-factorial Oct reporter, mRNA; actives raise or lower the signal
# How it was run: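 HepG2 cells transiently transfected with cis-element-driven reporter transcription units (endogenous TF activity); 24 h compound exposure. Reporter mRNA quantified by RT-PCR, 6-FAM labelling, HpaI digestion and capillary electrophoresis; bidirectional fit versus DMSO baseline.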
# [6] = biological target: Cellular tumor antigen p53 (Homo sapiens) (UniProt P04637); assay: ATG_p53_CIS: Attagene CIS-FACTORIAL HepG2 Assay for human p53 Transcription Factor (AID 2282994); conditions: HepG2 p53 cis-element reporter, Attagene mRNA; actives raise or lower the signal
# Chain of Cellular tumor antigen p53 (Homo sapiens) (P04637 whole entry, looked up): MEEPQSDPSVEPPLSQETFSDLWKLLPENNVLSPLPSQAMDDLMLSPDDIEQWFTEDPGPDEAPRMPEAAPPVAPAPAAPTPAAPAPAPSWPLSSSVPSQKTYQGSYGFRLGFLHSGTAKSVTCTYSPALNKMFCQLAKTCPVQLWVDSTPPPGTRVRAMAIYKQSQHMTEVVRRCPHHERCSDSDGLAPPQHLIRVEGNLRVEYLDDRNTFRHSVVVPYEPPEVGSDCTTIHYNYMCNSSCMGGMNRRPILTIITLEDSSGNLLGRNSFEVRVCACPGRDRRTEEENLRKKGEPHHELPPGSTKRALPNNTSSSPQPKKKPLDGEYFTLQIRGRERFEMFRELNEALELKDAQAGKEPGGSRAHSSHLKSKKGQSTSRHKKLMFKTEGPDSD
# How it was run: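 HepG2, transient MRTU transfection (cis promoter elements, endogenous TFs); 24 h dosing; RNA isolation, RT-PCR, 6-FAM primer extension, HpaI digest, CE fluorescence; bidirectional fit vs DMSO.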
# [7] = biological target: human Peroxisome Proliferator-activated Receptor alpha (PPARa), PPARA (gene 5465) (UniProt Q07869); assay: ATG_PPARa_TRANS: Attagene TRANS-FACTORIAL HepG2 Assay for human Peroxisome Proliferator-activated Receptor alpha (PPARa) (AID 2283001; active = hit-call score of the fitted dose curve at least 0.9, where 1 is the maximum)
# Chain of human Peroxisome Proliferator-activated Receptor alpha (PPARa), PPARA (gene 5465) (Q07869 whole entry, looked up, the tested form may be a part): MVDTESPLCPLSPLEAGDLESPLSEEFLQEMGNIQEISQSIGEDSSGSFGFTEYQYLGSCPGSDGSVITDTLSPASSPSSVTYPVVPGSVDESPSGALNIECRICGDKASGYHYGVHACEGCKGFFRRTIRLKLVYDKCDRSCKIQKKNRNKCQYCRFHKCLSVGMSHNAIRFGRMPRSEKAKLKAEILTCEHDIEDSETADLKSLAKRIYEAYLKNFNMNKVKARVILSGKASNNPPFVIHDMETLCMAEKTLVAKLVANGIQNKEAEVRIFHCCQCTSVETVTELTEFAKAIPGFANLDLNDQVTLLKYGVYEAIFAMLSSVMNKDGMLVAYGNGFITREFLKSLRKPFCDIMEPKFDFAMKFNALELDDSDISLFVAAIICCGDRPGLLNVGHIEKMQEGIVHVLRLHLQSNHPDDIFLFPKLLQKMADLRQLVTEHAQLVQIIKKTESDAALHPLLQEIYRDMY
# How it was run: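 HepG2 cells transiently transfected with multiplexed GAL4-UAS reporter units and chimeric NR-Gal4 constructs were dosed for 24 h. Reporter mRNA was measured by RT-PCR with fluorescent labelling and capillary electrophoresis; gain of signal fitted against DMSO.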
# [8] = biological target: human Peroxisome Proliferator-activated Receptor delta (PPARd), PPARD (gene 5467) (UniProt Q03181); assay: ATG_PPARd_TRANS: Attagene TRANS-FACTORIAL HepG2 Assay for human Peroxisome Proliferator-activated Receptor delta (PPARd) (AID 2283002; active = hit-call score of the fitted dose curve at least 0.9, where 1 is the maximum)
# Chain of human Peroxisome Proliferator-activated Receptor delta (PPARd), PPARD (gene 5467) (Q03181 whole entry, looked up, the tested form may be a part): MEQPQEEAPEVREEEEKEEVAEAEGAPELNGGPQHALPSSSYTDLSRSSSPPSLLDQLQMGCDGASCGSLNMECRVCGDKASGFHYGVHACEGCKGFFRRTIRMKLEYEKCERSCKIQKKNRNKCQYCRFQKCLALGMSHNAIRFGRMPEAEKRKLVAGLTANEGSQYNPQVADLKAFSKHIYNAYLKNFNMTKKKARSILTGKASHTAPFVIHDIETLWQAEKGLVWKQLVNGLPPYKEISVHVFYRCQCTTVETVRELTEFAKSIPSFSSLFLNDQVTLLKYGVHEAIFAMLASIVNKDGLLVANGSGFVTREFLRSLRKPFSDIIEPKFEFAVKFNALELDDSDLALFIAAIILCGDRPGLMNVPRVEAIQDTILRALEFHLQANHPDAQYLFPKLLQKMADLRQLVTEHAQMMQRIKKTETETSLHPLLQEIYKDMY
# How it was run: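 Multiplexed trans-activation format: HepG2 liver cells expressing exogenous NR-Gal4 chimeras and GAL4-UAS reporters were exposed for 24 h. Reporter mRNA was detected by RT-PCR with capillary electrophoresis fluorescence; activity fitted as gain of signal relative to DMSO.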
# [9] = biological target: Peroxisome proliferator-activated receptor gamma (Homo sapiens) (UniProt P37231); assay: ATG_PPARg_TRANS: Attagene TRANS-FACTORIAL HepG2 Assay for human Peroxisome Proliferator-activated Receptor-gamma (PPARg) (AID 2283007; active = hit-call score of the fitted dose curve at least 0.9, where 1 is the maximum)
# Chain of Peroxisome proliferator-activated receptor gamma (Homo sapiens) (P37231 whole entry, looked up, the tested form may be a part): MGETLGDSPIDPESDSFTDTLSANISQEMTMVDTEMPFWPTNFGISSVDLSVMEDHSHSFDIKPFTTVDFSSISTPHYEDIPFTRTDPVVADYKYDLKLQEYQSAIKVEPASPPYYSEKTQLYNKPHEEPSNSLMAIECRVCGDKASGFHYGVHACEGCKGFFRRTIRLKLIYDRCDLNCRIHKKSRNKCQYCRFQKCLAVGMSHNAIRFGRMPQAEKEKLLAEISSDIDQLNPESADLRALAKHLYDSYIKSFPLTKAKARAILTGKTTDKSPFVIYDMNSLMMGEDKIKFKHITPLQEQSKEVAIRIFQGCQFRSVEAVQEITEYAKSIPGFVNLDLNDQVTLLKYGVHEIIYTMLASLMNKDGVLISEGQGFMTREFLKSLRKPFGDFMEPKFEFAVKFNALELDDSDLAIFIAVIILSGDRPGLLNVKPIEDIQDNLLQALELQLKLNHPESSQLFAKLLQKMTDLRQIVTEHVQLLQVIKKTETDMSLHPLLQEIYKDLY
# How it was run: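 Liver-derived HepG2 cells expressing an exogenous NR-Gal4 chimera alongside GAL4-UAS reporter genes; 24 h exposure. Fluorescence of reporter RT-PCR products, separated by capillary electrophoresis, gives mRNA induction relative to DMSO.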
# [10] = biological target: Nuclear receptor subfamily 1 group I member 2 (Homo sapiens) (UniProt O75469); assay: ATG_PXR_TRANS: Attagene TRANS-FACTORIAL HepG2 Assay for human Pregnane X Receptor (PXR) (AID 2283008; active = hit-call score of the fitted dose curve at least 0.9, where 1 is the maximum)
# Chain of Nuclear receptor subfamily 1 group I member 2 (Homo sapiens) (O75469 whole entry, looked up, the tested form may be a part): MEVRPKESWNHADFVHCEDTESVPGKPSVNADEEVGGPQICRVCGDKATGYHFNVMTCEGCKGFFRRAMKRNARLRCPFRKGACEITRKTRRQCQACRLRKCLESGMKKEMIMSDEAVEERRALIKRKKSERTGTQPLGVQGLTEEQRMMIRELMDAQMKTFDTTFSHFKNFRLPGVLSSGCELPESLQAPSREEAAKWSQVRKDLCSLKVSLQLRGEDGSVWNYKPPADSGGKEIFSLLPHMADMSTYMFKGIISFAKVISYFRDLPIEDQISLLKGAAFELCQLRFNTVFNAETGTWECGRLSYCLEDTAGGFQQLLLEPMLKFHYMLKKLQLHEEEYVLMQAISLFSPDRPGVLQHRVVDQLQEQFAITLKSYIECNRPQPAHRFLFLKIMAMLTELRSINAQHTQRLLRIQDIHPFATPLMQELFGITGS
# How it was run: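 Read-out is fluorescence of labelled reporter cDNA fragments separated by capillary electrophoresis after RT-PCR and HpaI digestion. Source: HepG2 cells carrying PXR-GAL4/UAS reporter constructs, treated 24 h; activity fitted upward relative to DMSO.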
# [11] = biological target: human Retinoic Acid Receptor gamma (RARg), RARG (gene 5916) (UniProt P13631); assay: ATG_RARg_TRANS: Attagene TRANS-FACTORIAL HepG2 Assay for human Retinoic Acid Receptor gamma (RARg) (AID 2283009; active = hit-call score of the fitted dose curve at least 0.9, where 1 is the maximum)
# Chain of human Retinoic Acid Receptor gamma (RARg), RARG (gene 5916) (P13631 whole entry, looked up, the tested form may be a part): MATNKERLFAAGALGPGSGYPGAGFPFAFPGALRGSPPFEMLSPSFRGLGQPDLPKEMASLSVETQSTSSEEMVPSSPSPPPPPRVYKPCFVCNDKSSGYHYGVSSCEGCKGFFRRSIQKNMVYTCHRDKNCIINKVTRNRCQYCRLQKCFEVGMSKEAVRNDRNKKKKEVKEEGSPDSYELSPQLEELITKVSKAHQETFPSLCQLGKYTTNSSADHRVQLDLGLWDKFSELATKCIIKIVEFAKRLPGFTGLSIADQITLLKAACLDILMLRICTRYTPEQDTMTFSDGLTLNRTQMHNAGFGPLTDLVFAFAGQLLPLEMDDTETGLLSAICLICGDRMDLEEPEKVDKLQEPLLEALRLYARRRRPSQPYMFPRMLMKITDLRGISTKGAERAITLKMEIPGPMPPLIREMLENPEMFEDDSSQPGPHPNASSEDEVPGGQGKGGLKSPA
# How it was run: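 HepG2 cells transiently transfected with multiplexed reporter units expressing chimeric RARg-GAL4 and GAL4-UAS-driven reporters; 24 h compound exposure. Reporter mRNA quantified by RT-PCR with fluorescent labelling and capillary electrophoresis; gain-of-signal fitted relative to DMSO baseline.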
# [12] = biological target: human Retinoic Acid Receptor beta (RARb), RARB (gene 5915) (UniProt P10826); assay: ATG_RARb_TRANS: Attagene TRANS-FACTORIAL HepG2 Assay for human Retinoic Acid Receptor beta (AID 2283004; active = hit-call score of the fitted dose curve at least 0.9, where 1 is the maximum)
# Chain of human Retinoic Acid Receptor beta (RARb), RARB (gene 5915) (P10826 whole entry, looked up, the tested form may be a part): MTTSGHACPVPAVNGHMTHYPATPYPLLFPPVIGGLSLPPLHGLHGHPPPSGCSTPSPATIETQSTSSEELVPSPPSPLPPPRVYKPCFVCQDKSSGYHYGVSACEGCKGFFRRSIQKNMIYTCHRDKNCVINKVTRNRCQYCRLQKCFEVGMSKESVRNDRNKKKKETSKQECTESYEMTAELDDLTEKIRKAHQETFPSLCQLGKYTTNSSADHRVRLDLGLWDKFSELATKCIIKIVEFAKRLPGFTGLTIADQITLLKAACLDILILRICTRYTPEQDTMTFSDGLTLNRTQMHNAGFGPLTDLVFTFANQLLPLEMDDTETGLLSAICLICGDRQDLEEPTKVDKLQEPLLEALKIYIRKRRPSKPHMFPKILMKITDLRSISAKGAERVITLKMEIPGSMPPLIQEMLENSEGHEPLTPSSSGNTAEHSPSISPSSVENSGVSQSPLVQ
# How it was run: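 HepG2 cells transiently transfected with multiplexed GAL4-UAS reporter units expressing chimeric NR–Gal4 fusions; 24 h compound exposure. Reporter mRNA quantified by RT-PCR, 6-FAM labelling, HpaI digestion and capillary electrophoresis; gain-of-signal fitted against DMSO baseline.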
# [13] = biological target: Retinoic acid receptor alpha (Homo sapiens) (UniProt P10276); assay: ATG_RARa_TRANS: Attagene TRANS-FACTORIAL HepG2 Assay for human Retinoic Acid Receptor alpha (RARa) (AID 2283005; active = hit-call score of the fitted dose curve at least 0.9, where 1 is the maximum)
# Chain of Retinoic acid receptor alpha (Homo sapiens) (P10276 whole entry, looked up, the tested form may be a part): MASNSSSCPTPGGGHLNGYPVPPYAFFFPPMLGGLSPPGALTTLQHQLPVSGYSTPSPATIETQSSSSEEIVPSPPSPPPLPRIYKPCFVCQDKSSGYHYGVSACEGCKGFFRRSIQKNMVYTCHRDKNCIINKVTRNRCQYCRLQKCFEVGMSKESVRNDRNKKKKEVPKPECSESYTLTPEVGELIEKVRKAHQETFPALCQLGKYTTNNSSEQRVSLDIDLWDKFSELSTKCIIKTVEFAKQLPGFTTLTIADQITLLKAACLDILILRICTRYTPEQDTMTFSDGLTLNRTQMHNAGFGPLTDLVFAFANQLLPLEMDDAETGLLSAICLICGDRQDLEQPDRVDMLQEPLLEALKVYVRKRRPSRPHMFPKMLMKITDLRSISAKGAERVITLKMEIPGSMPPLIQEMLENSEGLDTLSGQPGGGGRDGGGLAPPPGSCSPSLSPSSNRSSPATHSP
# How it was run: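 HepG2 cells transiently transfected with multiple reporter units expressing chimeric RARα-GAL4 fusion, with GAL4-UAS-driven reporters. After 24 h compound exposure, reporter mRNA induction quantified by RT-PCR and capillary electrophoresis with fluorescent labeling; gain-of-signal fitted relative to DMSO control.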
# [14] = biological target: human RAR-related Orphan Receptor beta (RORb), RORB (gene 6096) (UniProt Q92753); assay: ATG_RORb_TRANS: Attagene TRANS-FACTORIAL HepG2 Assay for human RAR-related Orphan Receptor beta (RORb) (AID 2283010; active = hit-call score of the fitted dose curve at least 0.9, where 1 is the maximum)
# Chain of human RAR-related Orphan Receptor beta (RORb), RORB (gene 6096) (Q92753 whole entry, looked up, the tested form may be a part): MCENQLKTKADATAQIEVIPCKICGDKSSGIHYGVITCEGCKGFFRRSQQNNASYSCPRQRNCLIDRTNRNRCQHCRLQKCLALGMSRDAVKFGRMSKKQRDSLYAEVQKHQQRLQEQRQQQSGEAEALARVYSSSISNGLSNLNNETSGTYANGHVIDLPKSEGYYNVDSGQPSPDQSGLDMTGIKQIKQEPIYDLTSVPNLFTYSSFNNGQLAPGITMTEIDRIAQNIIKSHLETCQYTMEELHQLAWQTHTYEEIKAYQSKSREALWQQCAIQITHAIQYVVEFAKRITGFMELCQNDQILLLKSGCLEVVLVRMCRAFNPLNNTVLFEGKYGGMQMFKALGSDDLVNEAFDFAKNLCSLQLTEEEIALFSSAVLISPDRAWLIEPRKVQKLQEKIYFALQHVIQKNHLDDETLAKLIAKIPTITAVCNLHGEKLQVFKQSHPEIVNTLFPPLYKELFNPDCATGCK
# How it was run: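 HepG2 cells were transiently transfected with multiplexed GAL4-UAS reporter units expressing chimeric nuclear receptor–GAL4 proteins, then dosed for 24 h. Reporter mRNA was quantified by RT-PCR with fluorescent labelling and capillary electrophoresis; gain of signal was fitted relative to DMSO.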
compound,measurement,setting,value
Clc1ccc(C(c2ccccc2Cl)C(Cl)Cl)cc1 (stereo not given),AC50,[1],34.7 µM (active)
same,outcome,[2],inactive
same,AC50,[3],100 µM (active)
same,AC50,[4],52 µM (active)
same,AC50,[5],26.7 µM (active)
same,outcome,[6],inactive
same,outcome,[7],inactive
same,outcome,[8],inactive
same,outcome,[9],inactive
same,AC50,[10],1.92 µM (active)
O=c1c(O)c(-c2ccc(O)cc2)oc2cc(O)cc(O)c12,outcome,[1],inactive
same,outcome,[2],inactive
same,outcome,[3],inactive
same,AC50,[4],8.93 µM (active)
same,outcome,[5],inactive
same,outcome,[6],inactive
same,outcome,[7],inactive
same,outcome,[8],inactive
same,AC50,[9],9.39 µM (active)
same,outcome,[10],inactive
N#Cc1ccc(CC(=O)c2cccc(C(F)(F)F)c2)cc1,AC50,[1],188 µM (active)
same,AC50,[2],158 µM (active)
same,outcome,[3],inactive
same,AC50,[4],13.5 µM (active)
same,outcome,[5],inactive
same,outcome,[6],inactive
same,outcome,[7],inactive
same,outcome,[8],inactive
same,AC50,[9],31.4 µM (active)
same,AC50,[10],5.99 µM (active)
same,outcome,[11],inactive
O=C1CCCC=CCCCCCCCCCC1,outcome,[1],inactive
same,outcome,[2],inactive
same,outcome,[3],inactive
same,AC50,[4],45.7 µM (active)
same,outcome,[5],inactive
same,outcome,[6],inactive
same,outcome,[7],inactive
same,outcome,[8],inactive
same,AC50,[9],66.8 µM (active)
same,AC50,[10],10.3 µM (active)
CCCCCCCCCCCC(=O)OC[C@@H](O)[C@H]1OC[C@H](O)[C@H]1O,outcome,[1],inactive
same,outcome,[2],inactive
same,outcome,[3],inactive
same,outcome,[4],inactive
same,outcome,[5],inactive
same,outcome,[6],inactive
same,outcome,[7],inactive
same,outcome,[8],inactive
same,outcome,[12],inactive
same,outcome,[13],inactive
same,outcome,[9],inactive
same,outcome,[11],inactive
Cc1ccc(S(=O)(=O)Oc2ccc(N=Nc3ccc(-c4ccc(N=Nc5c(O)ccc6cc(S(=O)(=O)O)cc(S(=O)(=O)O)c56)c(C)c4)cc3C)cc2)cc1,outcome,[1],inactive
same,outcome,[2],inactive
same,outcome,[3],inactive
same,outcome,[4],inactive
same,outcome,[5],inactive
same,outcome,[6],inactive
same,outcome,[7],inactive
same,outcome,[8],inactive
same,outcome,[12],inactive
same,AC50,[9],18.3 µM (active)
same,outcome,[10],inactive
same,outcome,[11],inactive
same,outcome,[14],inactive
CCCCCCCCCCCCN1CCCCCC1=O,outcome,[1],inactive
same,outcome,[2],inactive
same,outcome,[3],inactive
same,AC50,[4],10.9 µM (active)
same,outcome,[5],inactive
same,outcome,[6],inactive
same,outcome,[7],inactive
same,outcome,[8],inactive
same,outcome,[9],inactive
same,AC50,[10],1.93 µM (active)
same,outcome,[11],inactive
OCC#CCO,outcome,[1],inactive
same,outcome,[2],inactive
same,outcome,[3],inactive
same,outcome,[4],inactive
same,outcome,[5],inactive
same,outcome,[6],inactive
same,outcome,[7],inactive
same,outcome,[12],inactive
same,outcome,[13],inactive
same,outcome,[9],inactive
OCC(O)c1ccccc1 (stereo not given),outcome,[1],inactive
same,outcome,[2],inactive
same,outcome,[3],inactive
same,outcome,[4],inactive
same,outcome,[5],inactive
same,outcome,[6],inactive
same,outcome,[7],inactive
same,outcome,[8],inactive
same,outcome,[10],inactive
CC(C)c1ccccc1O,outcome,[1],inactive
same,outcome,[2],inactive
same,outcome,[3],inactive
same,outcome,[4],inactive
same,outcome,[5],inactive
same,outcome,[6],inactive
same,outcome,[7],inactive
same,outcome,[8],inactive
same,outcome,[10],inactive
same,outcome,[11],inactive
C=CC(=O)OCCC#N,outcome,[1],inactive
same,outcome,[2],inactive
same,AC50,[3],50.9 µM (active)
same,AC50,[4],25.9 µM (active)
same,AC50,[5],44.1 µM (active)
same,AC50,[6],164 µM (active)
same,outcome,[7],inactive
same,outcome,[8],inactive
same,outcome,[12],inactive
same,outcome,[13],inactive
same,AC50,[9],6.89 µM (active)
same,outcome,[10],inactive
same,outcome,[11],inactive
same,outcome,[14],inactive

# — PubChem BioAssay (EPA / NIEHS)
